Compounds with a hit are over-represented: about 4.8% of the library has one in this group of screens.
ssDAF12 agonist = activates DAF-12 receptor from parasite S. stercoralis. activation, % at 6.8 µM. AID 652126. actives 1% (n = 370,000). HEK293 ssDAF-12/GRIP1 lit1-tk-luc reporter, luminescence; % of 3 µM dafachronic acid response;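 active means activation above the mean over all tested compounds plus 3 SD, cut at about 0.9% in these data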;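 further: 0% = DMSO-only wells and 100% = 3 µM delta7-dafachronic acid wells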
hcDAF12 agonist = activates DAF-12 receptor from parasite H. contortus | HEK293 hcDAF-12 lit1-tk-luc reporter, luminescence; 0% DMSO, 100% Δ7-dafachronic acid | activation, % at 6.8 µM | actives 1.4% (n = 370,000);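 active means activation above the mean of all tested compounds plus 3 SD, cut at about 5.5% in these data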;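 further: 100% = response to 3 µM Δ7-dafachronic acid high control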
SMARCA2 act = increases SMARCA2 function in MMTV reporter cells; AID 652017; MG213 cells, MMTV-luciferase reporter, dexamethasone, overnight; actives 1% (n = 370,000); activation, % at 9.1 µM; in the data active means activation above about 7.8%;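 further: 0% = vehicle wells and 100% = reference activator wells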
DAX1 inh-1 = NR0B1 (DAX1) inhibition; P51843; HEK293 Gal4-DAX1 luciferase reporter, luminescence; inhibition, % at 6.75 µM; actives 0.99% (n = 340,000);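 active means inhibition above the mean over all tested compounds plus 3 SD, cut at about 4.2% in these data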;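 further: 0% = DAX1-transfected cells with DMSO and 100% = empty-vector control cells with DMSO; inhibition shows as a rise in luminescence from relieved DAX1 repression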
Target sequence (P51843 207-470 limits assumed): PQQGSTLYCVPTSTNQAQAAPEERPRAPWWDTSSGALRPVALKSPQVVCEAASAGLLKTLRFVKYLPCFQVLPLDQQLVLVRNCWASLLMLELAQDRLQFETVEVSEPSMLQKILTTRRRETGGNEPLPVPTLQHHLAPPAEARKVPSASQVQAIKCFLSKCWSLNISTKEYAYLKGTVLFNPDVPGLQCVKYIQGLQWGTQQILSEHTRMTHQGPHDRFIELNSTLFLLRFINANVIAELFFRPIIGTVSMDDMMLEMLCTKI
DAX1 inh-2 = DAX1 (NR0B1) inhibition, primary screen; AID 652010; HEK293T StAR-luciferase reporter, SF-1/DAX-1 repression relief; actives 1.1% (n = 370,000); inhibition, % at 6.8 µM;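 active means inhibition above the mean over all tested compounds plus 3 SD, cut at about 3.6% in these data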;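 further: 0% = DAX-1 cells with DMSO and 100% = cells lacking DAX-1 with DMSO; higher inhibition means more luminescence from relief of DAX-1 repression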
hgDAF12 agonist = hgDAF-12 agonism, primary luciferase screen | actives 1.8% (n = 370,000) | HEK293 GAL4-hgDAF12 UAS-luciferase reporter, agonist luminescence; normalized to butyrate control | activation, % at 6.8 µM | AID 687014;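 active means activation above a cutoff set at the mean of all screened compounds plus 3 SD, cut at about 10% in these data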;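 further: 0% = DMSO wells and 100% = sodium butyrate wells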
An asterisk follows results filed as active; / = not tested or not shown.

SMILES	ssDAF12 agonist	hcDAF12 agonist	SMARCA2 act	DAX1 inh-1	DAX1 inh-2	hgDAF12 agonist
Cc1ccc(N/C=C/C(=O)c2ccco2)c(O)c1	-1.5	-0.6	0.5	6.1*	0.7	-0.3
O=C(NCc1ccco1)c1ccc2c(c1)N(Cc1ccccc1)C(=O)CS2=O (stereo not drawn)	-1.5	-2.1	2.2	-0.7	-0.8	1.8
C[C@H](CO)N1C[C@H](C)[C@@H](CN(C)C(=O)C2CC2)OCc2cnnn2CCCC1=O	-0.7	-0.1	2.6	1.6	-1.0	-2.4
Cc1ccccc1NC(=O)C(C)OC(=O)CNS(=O)(=O)c1ccc(C#N)cc1 (stereo not drawn)	-0.7	1.0	-2.2	0.3	0.4	0.0
CCSc1nnc(NC(=O)c2ccc3nc[nH]c3c2)s1	-1.0	2.2	6.2	2.3	0.9	12.6*
O=C(Cc1cccs1)NNC(=O)c1ccc(F)cc1	-1.9	-0.8	-0.7	1.4	-0.1	-3.1
O=C(/C=C/c1ccc2c(c1)OCO2)c1ccccn1	-0.4	0.1	2.2	0.4	0.2	0.0
OC(COc1ccc2ccccc2c1)CN1CCN(c2ccc(F)cc2)CC1 (stereo not drawn)	-0.1	-0.3	1.0	6.9*	-0.1	0.0
C/C(=N\Nc1nncc2ccccc12)c1ccc(C(C)(C)C)cc1	/	/	/	4.9*	/	/
CCC1CCC/C1=N\NC(=O)c1ccccc1Cl (stereo not drawn)	-0.4	0.0	0.8	/	0.1	2.6
CCCc1ccc(OCc2ccc(C(=O)NN)o2)c(OC)c1	-0.3	1.4	3.0	1.7	0.2	8.6
Cc1cc(-c2nnc(CCC(=O)NCc3ccc(F)c(F)c3)o2)no1	1.9*	0.1	-1.0	4.3*	0.2	2.6
Cc1ccc(NC(=O)c2cnn(-c3ccccc3)c2C)c(C)c1	-0.3	1.9	4.4	1.9	1.0	7.3
CC(C)NC(=O)N(C)C[C@@H]1Oc2cc(C#Cc3ccccn3)ccc2S(=O)(=O)N([C@@H](C)CO)C[C@H]1C	-0.8	-1.4	2.0	0.4	-0.8	-3.3
CNC(=S)Nc1ccc2[nH]c(=O)[nH]c2c1	-1.5	-0.6	0.3	0.4	-0.2	-0.7
CS(=O)(=O)c1ccc2nc(NC(=O)c3cc([N+](=O)[O-])cc([N+](=O)[O-])c3)sc2c1	-0.7	-0.3	2.6	0.5	-0.1	0.7
Cc1cc(C(=O)N/N=C/c2c[nH]c3ccccc23)cs1	0.8	4.2	0.5	0.6	0.3	7.8
CSc1nccc(N/N=C/c2ccccc2)n1	0.4	1.7	1.4	5.1*	0.2	10.9*
CC(C(=O)NCc1ccc2c(c1)OCO2)c1ccc([N+](=O)[O-])cc1 (stereo not drawn)	-1.3	0.9	0.1	0.1	-0.1	-0.3
Cc1ccc2oc(-c3ccc(NC(=O)CC(C)C)cc3)nc2c1	-0.4	2.4	0.3	2.0	2.5	10.8*
Cc1ccc(C(=O)N[C@H](C(=O)OCC(=O)NC2CCS(=O)(=O)C2)C(C)C)cc1 (stereo partly drawn)	1.5*	1.1	-2.9	1.3	-0.4	6.2
CCn1c(/C=C/c2ccccc2Cl)nc2ccccc2c1=O	-0.9	-1.1	2.6	1.6	0.1	2.1
O=C(N=Nc1c(O)[nH]c2ccccc12)c1ccc2c(c1)OCO2	-0.1	4.9	6.2	0.3	3.3	12.9*

Bioassay records as filed in PubChem.
